Experimental findings from the supplement of paper PMC10338343 are described below.

± gives the standard deviation. Some results are limits rather than exact numbers.
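Note: 1 nM active piRISC with 0.1 nM target library at 33 °C single turnover.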

This assay concerns MILI (PIWIL2) piRISC loaded with piRNA #1 (26 nt). Nature of the assay: pre-steady-state target cleavage rate (min^-1); guide: piRNA #1 5'p-UGAGGUAGUAGGUUGUAUAGUAUCCA; MIWI and MILI are mouse PIWI proteins and EfPiwi is from a freshwater sponge; tags in brackets are library labels; higher = faster piRNA-guided slicing of the target. The conditions noted are these: auxiliary factor: 500 nM mouse GTSF1. An outline of the steps: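 Cleave-'n-Seq measured uncleaved targets by sequencing after a transcribed, DNA-blocked target RNA library […] was mixed with 1 nM active affinity-purified piRISC holding one synthetic guide, with or without 500 nM GTSF1 partner protein, at 33 °C in HEPES–potassium acetate buffer for 0–8 or 0–960 min. Counts were normalised to depth and to weakly complementary targets, three trials were pooled, and k3 was capped at 0.0001 min^-1. A burst-and-steady-state fit gave the pre-steady-state cleavage rate.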
Consider GGAGACCUAUGAUUACAACCUAUUACCUCA, for which the “pre-steady-state target cleavage rate” value was found to be 0.00348 ± 0.0024. GGAGACGAUAGUAUACAACCUACUUCCUCA: the “pre-steady-state target cleavage rate” value is 0.0731 ± 0.015.

For the sequence GGAGACCUAUGAAUACAACCUACUCACCUCA, the “pre-steady-state target cleavage rate” value is 0.004 ± 0.0026. For GGAGACCUAACUAUACAACCUACUACCAUCA the value was 0.261 ± 0.038. The figure for GGAGACCUAUGAUAUGAACUACUACCUCA is 0.00657 ± 0.0021.

In the case of GGAGUGGAUUCUAAACAACCUACUACCUCA, the “pre-steady-state target cleavage rate” value came out at 0.143 ± 0.0089. In the case of GGAGAGCAUUCUAUACAACCUACUACCUCA, the “pre-steady-state target cleavage rate” value turned out to be 0.156 ± 0.013. For GGAGACCUAUCUAUACAACGUAGUACCUCA the value was 0.00772 ± 0.0031; for “GGAGACCUUACUAUACAAGGAUGAUGGAGA [g13:g22:cont:t1A]”, under 0.0001.

Take GGAGACCUAUGAUUGCAACCUACUACCUCA: the “pre-steady-state target cleavage rate” value stood at 0.00532 ± 0.003. For GGAGACCAUACUUUACAACCUUCUACCUCA the value was 0.0105 ± 0.0033; for GGAGACCUAUGAUAUGAAGGAACUACCUCA, under 0.0001. The figure for GGAGACCUAACAUAACAACCUACUACCUCA is 0.0321 ± 0.011. The figure for “GGAGACCUAUGAUAUGAACCUAGAUGGAGA [g9:g14:cont:t1A]” is under 0.0001.

As for GGAGACCUAUGAUUACAAGCUAGUACCUCA, the “pre-steady-state target cleavage rate” value was 0.0146 ± 0.006. As for GGAGACCUUACUAUAAAACCUACUACCUCA, the “pre-steady-state target cleavage rate” value was 0.16 ± 0.019. With GGAGACCUAUGUAUACAACUUACUACCUCA, the “pre-steady-state target cleavage rate” value came out at 0.0134 ± 0.0024. The figure for GGAGACCUAUGAUUACAACGUACUUCCUCA is 0.00374 ± 0.0031. Turning to “GGAGACCAUACUAUACUUGGAUGAUGGAGA [g15:g23:cont:t1A]”, the “pre-steady-state target cleavage rate” value was under 0.0001. For GGAGACCUAUGAUAUGUUGCUACUACCUAA the value was under 0.0001; for GGAGACCUAACUAUACAUCCUACUACGUCA, 0.173 ± 0.052; for GGAGACGAUACUAUACAACCAACUACCACA, 0.00835 ± 0.0032. The figure for “GGAGACCUAUGAUAUGUUGGUACUACCAGA [g4:g10:cont:t1A]” is under 0.0001; for GGAGUGGAUACUAUACAACCUACUAUCCUCA it is 0.05 ± 0.0077; for GGAGACCUAUGAUAUGUUGCUACUAGGACA it is under 0.0001. For GGAGACCUAUGAAUACAAGCUACUAGCUCA the value was 0.00622 ± 0.0027; for GGAGAGGCUACUAUACAACCUACUACCUCA, 0.182 ± 0.017; for GGAGACGAUUCUUUACAACCUACUACCUCA, 0.152 ± 0.011. On to GGAGACCUAACUAUGACAACCUACUACCUCA, for which the “pre-steady-state target cleavage rate” value was determined as 0.0415 ± 0.0097. Turning to GGAGACCUAUCAAAACAACCUACUACCUCA, the “pre-steady-state target cleavage rate” value is 0.0082 ± 0.0029. For GGAGACCUAUGAAUACAACCUACUACGCUCA, the “pre-steady-state target cleavage rate” value turned out to be 0.0107 ± 0.0039.

As for GGAGACCUAUGUAUACAAGGUACUACCUCA, the “pre-steady-state target cleavage rate” value came out at 0.0261 ± 0.0047. As for GGAGACCUAUGAUAUCAACCUACACCUCA, the “pre-steady-state target cleavage rate” value is under 0.0001. Turning to GGAGACCUAUCUAAACAACCUACAACCUCA, the “pre-steady-state target cleavage rate” value was determined as 0.0563 ± 0.0063. On to GGAGACCUAUGAUAACAACCUAUCUACCUCA, for which the “pre-steady-state target cleavage rate” value came to 0.00737 ± 0.0021. For GGAGACCUUACUAUACAACCUACCACCUCA the value was 0.118 ± 0.015; for GGAGACCUAUGAUUACAACCUACUCCUCA, under 0.0001. For GGAGACCUAACUUACAACCUACUACCUCA the value was 0.0068 ± 0.0056. For GGAGACCUAUGUAUUCUACCUACUACCUCA the value was 0.0111 ± 0.0026.
